# Laboratory results taken from PubChem BioAssay AID2796 (The Scripps Research Institute Molecular Screening Center, 2010).
# Hit rate of the full screen: of about 320,000 compounds, about 8,000 (2.5%) were called active. No stated cut-off is given here; in the data, active means activation above about 47%; inactive means the rest. The sample as a whole holds a higher share of actives than the screen did.
# Target: Aryl hydrocarbon receptor (Homo sapiens) (UniProt P35869)
# Assay: AHR activators, primary screen, cell-based, luminescence, luciferase reporter, human (AID 2796);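 further: 0% = vehicle wells and 100% = reference agonist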
# Conditions: AHR-responsive luciferase reporter cells, at 5 µM, stronger effect = higher value
# Sequence of Aryl hydrocarbon receptor (Homo sapiens) (P35869 whole entry, looked up): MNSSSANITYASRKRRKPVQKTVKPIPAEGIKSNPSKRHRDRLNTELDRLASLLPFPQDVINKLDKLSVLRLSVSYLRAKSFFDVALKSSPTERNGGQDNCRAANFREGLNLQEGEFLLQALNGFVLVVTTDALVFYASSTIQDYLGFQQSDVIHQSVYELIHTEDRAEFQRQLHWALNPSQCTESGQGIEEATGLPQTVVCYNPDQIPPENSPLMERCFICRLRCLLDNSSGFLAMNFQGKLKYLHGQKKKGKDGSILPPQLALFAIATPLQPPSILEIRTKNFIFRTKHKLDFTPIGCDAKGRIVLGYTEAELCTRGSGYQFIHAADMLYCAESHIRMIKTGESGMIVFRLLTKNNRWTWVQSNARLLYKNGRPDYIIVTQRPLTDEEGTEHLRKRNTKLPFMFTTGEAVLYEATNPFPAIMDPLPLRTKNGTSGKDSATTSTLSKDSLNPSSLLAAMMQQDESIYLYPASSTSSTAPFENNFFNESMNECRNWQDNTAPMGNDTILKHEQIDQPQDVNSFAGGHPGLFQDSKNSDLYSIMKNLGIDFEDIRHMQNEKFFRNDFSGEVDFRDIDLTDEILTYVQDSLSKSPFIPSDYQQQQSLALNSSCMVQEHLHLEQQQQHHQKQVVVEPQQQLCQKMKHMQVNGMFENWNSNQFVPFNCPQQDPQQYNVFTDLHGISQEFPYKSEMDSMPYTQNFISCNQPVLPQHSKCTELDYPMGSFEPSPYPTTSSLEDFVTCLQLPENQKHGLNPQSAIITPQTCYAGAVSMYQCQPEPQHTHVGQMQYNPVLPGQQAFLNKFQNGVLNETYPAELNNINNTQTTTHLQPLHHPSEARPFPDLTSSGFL
row,SMILES,activation
1,CCCC(=O)Nc1ccc(C(=O)NCCCn2ccnc2)cc1,0.23% (inactive)
2,CCN(CC)CCNC(=O)CCCCCn1c(=O)[nH]c2cc(C(=O)OC)ccc2c1=O,1.58% (inactive)
3,N#Cc1ccc(C2N=C(c3ccccc3)NO2)cc1 (stereo not drawn),0.8% (inactive)
4,COC(=O)c1ccc(NC(=O)c2cc(Cl)ccc2OC)cc1,2.68% (inactive)
5,COc1cc([N+](=O)[O-])ccc1NC(=O)CN1CCCC1,4.3% (inactive)
6,Cc1ccc(C(=O)N2CCN(S(=O)(=O)N3CCOCC3)CC2)cc1,4.12% (inactive)
7,O=C(O)CCC(=O)NCc1ccc2[nH]c3c(c2c1)CCCC3,1.38% (inactive)
8,COc1ccccc1NC(=O)c1c(Br)cnn1C,57.9% (active)
9,Cc1ccccc1OCCC(=O)OCC(=O)NC(C)c1ccccc1 (stereo not drawn),-2.01% (inactive)
10,COC(=O)c1ccc(COC(=O)CNC(=O)c2cccc(OC)c2)o1,0.14% (inactive)
11,CCC(C)NC(=O)C1c2ccccc2C(=O)N1Cc1ccccc1 (stereo not drawn),0.97% (inactive)
12,CSc1ccc(C#N)cc1NC(=O)c1cccc(Cl)c1,58.8% (active)
13,O=C1NC[C@@H](Cc2ccc(O)cc2)N(CCc2cccc(F)c2)C1=O,-0.45% (inactive)
14,Cc1ccc2occ(/C=N/NC(=O)c3ccccc3C)c(=O)c2c1,6.34% (inactive)
15,O=Cc1c(NCCc2cccc(F)c2)c2ccccc2[nH]c1=O,1.73% (inactive)
16,O=C(O)c1cccnc1NC1CCCC1,-0.53% (inactive)
17,CCC(=O)Nc1nc(C)c(C(=O)Nc2cccc(Cl)c2)s1,7.61% (inactive)
18,CCOC(=O)C1CN(S(=O)(=O)c2ccc(OC)cc2)c2cc(Cl)ccc2O1 (stereo not drawn),1.38% (inactive)
19,CCC(C)NCC(=O)Nc1ccc([N+](=O)[O-])cc1C(=O)Nc1ccccc1F (stereo not drawn),104% (active)
20,O=C(Cn1ncc(N2CCCC2)c(Br)c1=O)c1ccc(Cl)cc1,3.04% (inactive)
21,COc1ccccc1C(=O)Nc1ccc(NC(=O)c2ccco2)c(C)c1,40.4% (inactive)
22,Cc1ccc(CNCc2ccc3c(c2)OCO3)c(C)c1,2.41% (inactive)
23,O=C(CN1CCN(S(=O)(=O)c2cccc(Cl)c2)CC1)N1CCCCC1,-1.59% (inactive)
24,COc1ccc2[nH]c(C(=O)N/N=C/c3cc(OC)c(OC)c(OC)c3)cc2c1,30.9% (inactive)

row,SMILES,activation
1,CC[C@@]1(C(=O)OC)N[C@H](CN(C)C(C)=O)[C@@H]2C(=O)N(C)C(=O)[C@@H]21,-0.36% (inactive)
2,Cc1cnc(C(=O)OCC(=O)Nc2ccc(Cl)cc2Cl)cn1,2.01% (inactive)
3,Cc1[nH]nc(SCC(=O)NCC(C)C)c1[N+](=O)[O-],-0.18% (inactive)
4,Cc1cc(OC(=O)c2ccc(Cl)cc2)cc(=O)n1C,-0.96% (inactive)
5,CC(=O)Nc1cccc(Nc2nc(-c3cccs3)nc3ccccc23)c1,51.4% (active)
6,O=C(NC(CC(=O)N1CCN(c2ccccc2)CC1)c1ccccc1)c1ccccc1Cl (stereo not drawn),-0.75% (inactive)
7,COc1ccc2ccccc2c1CNCc1ccccn1,18.4% (inactive)
8,FC(F)(F)c1cnc(Oc2ccccc2-c2nnc(-c3ccc(Cl)cc3)o2)c(Cl)c1,1.03% (inactive)
9,Cc1ccc(Cl)cc1NC(=O)COC(=O)C1CCCCC1,0.36% (inactive)
10,N/C(=N\OS(=O)(=O)c1cccc([N+](=O)[O-])c1)c1ccncc1,0.65% (inactive)
11,Cn1c(=O)c2c(SCC(=O)N3CCOCC3)nc(C3CC3)nc2n(C)c1=O,7.71% (inactive)
12,CCc1nc2sc(C(=O)O)c(N)c2c2c1CCCC2,0.64% (inactive)
13,Cc1cc(C)nc(Nc2ncn[nH]2)n1,2.66% (inactive)
14,CC1(C)CC(=O)C=C(NCCN2CCNCC2)C1,3.32% (inactive)
15,O=C(c1cc2ccccc2s1)N1CCN(c2ccccn2)CC1,27.8% (inactive)
16,O=C(Nc1cccc2c1N(C(=O)c1ccco1)CCC2)c1ccco1,2.88% (inactive)
17,O=C(CCN1C(=O)[C@H]2CC=CC[C@H]2C1=O)NCc1nc(-c2ccccc2)no1,1.79% (inactive)
18,Cn1c(=NC(=O)c2ccco2)sc2cccc(F)c21,58% (active)
19,O=[N+]([O-])c1ccc2c(c1)Nc1nc3ccccc3nc1N2,36.9% (inactive)
20,c1ccc(-c2cc(-c3nnc4sc(-c5ccccn5)nn34)[nH]n2)cc1,-8.07% (inactive)
21,Cc1nc(NC(CC(C)C)C(=O)O)c2nc(C)oc2n1 (stereo not drawn),1.08% (inactive)
22,Cn1nc(-c2ccc(Cl)cc2)c2cc(C(=O)NCc3ccco3)sc21,79.7% (active)
23,Cc1cc(=O)oc2ccc(OCC(=O)O)cc12,-5.16% (inactive)
24,C=CCNc1nc(N)c(C(=C(C#N)C#N)c2ccccc2)s1,5.13% (inactive)

row,SMILES,activation
1,CCCOc1ccc(Cc2c(Cl)nc(SC)nc2NC)cc1,2.63% (inactive)
2,Cc1nc(SCC(=O)N2CCc3ccccc3C2)c2c(C)c(C)sc2n1,3.83% (inactive)
3,COc1ccc2oc(N)c(C=O)c(=O)c2c1,-1.38% (inactive)
4,CCCNC(=O)N1CCC(c2ccc3c(c2)OCO3)CC1,1.31% (inactive)
5,Cc1cccc(NC(=O)Nc2ccc3c(c2)OCO3)n1,180% (active)
6,CC(C(=O)N=Nc1c(O)n(C)c2ccc(Br)cc12)n1cnc2ccccc2c1=O (stereo not drawn),80% (active)
7,Cn1c2ccccc2n2c(=O)c(=O)n(CC(=O)c3ccc(F)cc3)nc12,0.34% (inactive)
8,COC(=O)c1ccc(CNC(=O)c2ccc(S(=O)(=O)N3CCCCCC3)cc2)cc1,-0.2% (inactive)
9,O=C(NCCCn1ccnc1)Nc1ccc(Cl)cc1Cl,69.2% (active)
10,O=[N+]([O-])c1ccc(N/N=C/c2ccccc2)cc1,-1.64% (inactive)
11,O=S(=O)(NCC1CCCO1)c1cnc(Cl)c(Cl)c1 (stereo not drawn),-2.6% (inactive)
12,Cc1ccc(C(=O)Cc2nnc(C)s2)cc1,-0.8% (inactive)
13,COc1ccc(C2NC(=O)c3ccccc3N2)cc1 (stereo not drawn),102% (active)
14,O=c1c2c(nc3cc(-c4cccc(Cl)c4)[nH]n13)CCCC2,5.09% (inactive)
15,CCOC(=O)c1c(C)[nH]c(C(=O)COc2ccc3c(c2)OCO3)c1C,30.7% (inactive)
16,CC(C)(C)C(=O)Cn1c(NCCO)nc2ccccc21,-1.23% (inactive)
17,COc1cc(/C=N/Nc2nn3cnnc3c3ccccc23)cc(OC)c1OC,38.4% (inactive)
18,Fc1ccc(CSc2nnc(-c3cc4c(s3)-c3ccccc3CC4)o2)cc1,51.6% (active)
19,Cc1no[n+]([O-])c1COc1ccccc1/C=C1\NC(=S)NC1=O,25.2% (inactive)
20,COc1ccc(NC(=O)C2COc3ccccc3O2)cc1 (stereo not drawn),1.18% (inactive)
21,CC(Oc1cccc(NC(=O)c2cccs2)c1)C(=O)c1ccccc1 (stereo not drawn),5.22% (inactive)
22,CCOCCCN(C)C1CCN(C(=O)c2oc3ccccc3c2NC(=O)COc2cccc(C)c2)CC1,-0.33% (inactive)
23,CCOc1ccc(OCc2cccc(C(=O)N(CC)CC)c2)cc1,-5.06% (inactive)
24,CC(C)(C)C(=O)OCc1nc(-c2ccc(O)c(O)c2)cs1,4.13% (inactive)

row,SMILES,activation
1,Cc1cc(N/N=C\c2ccc(Br)cc2)nc(-n2nc(C)cc2C)n1,27.3% (inactive)
2,C/C(=N\Nc1nc2ccccc2[nH]1)c1cccs1,43.1% (inactive)
3,NC(=O)Nc1ccccc1C(=O)NCCc1ccccc1,109% (active)
4,COC(=O)c1cc(C(=O)OCC(=O)Nc2cc(C)on2)cc([N+](=O)[O-])c1,0.26% (inactive)
5,Fc1cccc(CSc2nnc3ccc(-c4ccncc4)nn23)c1,4.81% (inactive)
6,CNC(=O)c1ccc2nc(NC(C)=O)sc2c1,84.2% (active)
7,OCc1ccc(-c2ccccc2)c(-c2ccccc2)c1,-2.37% (inactive)
8,CCOC(=O)c1nc(Nc2ccc(C(=O)OC)cc2)c2ccccc2n1,1.95% (inactive)
9,O=C(Nc1cccc2cccnc12)c1cccc(Cl)c1,59.2% (active)
10,CC(=O)O[C@H]1CC[C@@]2(C)[C@@H](CC[C@@H]3[C@@H]2CC[C@]2(C)[C@@H](C(C)(C)O)C[C@@H]32)C1,1.86% (inactive)
11,CN(C)S(=O)(=O)Oc1ccccc1C(=O)Nc1ccccc1Cl,106% (active)
12,NC(=O)c1ccccc1N=Cc1ccc2ccccc2c1,87.6% (active)
13,CCc1cc(C(=O)OC)c(NC(=O)CC2Sc3ccc(C(F)(F)F)cc3NC2=O)s1 (stereo not drawn),-1.22% (inactive)
14,COc1ccc(OC)c2sc(NC(=O)C3COc4ccccc4O3)nc12 (stereo not drawn),50.9% (active)
15,CC(=O)NC(CC(=O)Nc1ccc(S(=O)(=O)N2CCOCC2)cc1)c1ccccc1 (stereo not drawn),0.88% (inactive)
16,O=C(COC(=O)c1ccc([N+](=O)[O-])cc1Cl)NC(=O)c1ccccc1,0.29% (inactive)
17,CN1CCN(S(=O)(=O)c2cccc(C(=O)Nc3sccc3C#N)c2)CC1,3.96% (inactive)
18,COc1ccc(C(=O)Nc2ccccc2C(=O)N/N=C/c2ccccc2OC)cc1,103% (active)
19,COc1ccc(CNC(=O)COC(=O)C(CCSC)N2C(=O)c3ccccc3C2=O)cc1 (stereo not drawn),-0.44% (inactive)
20,Cc1nn(-c2ccccc2)c(NC(=O)c2cccs2)c(-c2ccc(Cl)cc2)c1=O,0.87% (inactive)
21,COc1ccccc1NC(=O)c1cc(Cl)nc2ccccc12,48.5% (active)
